Experiment [1] is described as follows: AP1 Signaling Pathway (AID 357; active = well fitted curve in either direction with a large enough effect, not every such curve was filed as active;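 also: ME-180 reporter cells stimulated with EGF at its EC50 level; % is scaled to controls: 0 for no effect and ±100 for the full control effect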). The following applies: ME-180 (cervical carcinoma) AP-1-bla reporter, EGF-induced, beta-lactamase ratio, 5 h; at 38 µM (top of the series). Summed up:
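A ratiometric CCF4 readout (405 nm excitation; 460 and 530 nm emission) quantified AP-1-driven beta-lactamase in ME-180 cells after 5 h with compound and EC50 EGF; AC50 values were derived for activators and inhibitors.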

Experiment [2] can be described thus: NFAT Signaling Pathway (AID 444; active = well fitted curve in either direction with a large enough effect, not every such curve was filed as active;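 also: carbachol stimulus at about its EC50 of 1 µM final; % is scaled to controls: 0 for no effect and ±100 for the full control effect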). The note with it: Jurkat NFAT-bla M1, carbachol, beta-lactamase ratio, 5 h; at 38 µM (top of the series). The gist of the method: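 Read-out: CCF4 FRET ratio (460 nm/530 nm) after 1 h RT dye loading, used for %activity and AC50 from titration series. Cells: Jurkat NFAT-β-lactamase/M1 line, treated with compound plus 1 uM carbachol for 5 h, 37 °C.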

Experiment [3] deals with Glucocorticoid receptor (Homo sapiens) (UniProt P04150). Put plainly: GR-GFP Redistribution (AID 450;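 active = compounds whose dose series gives a full or clear partial fitted curve of increased nuclear translocation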; also: potency is read from the fitted curve at half-maximal effect). The note with it: U2OS GR-GFP nuclear translocation, laser cytometry, 2 h.
The target is the same in experiment [4]. Put plainly: GR-EFC Redistribution (AID 451; calls by dose curve; also: potency is read from the fitted curve at half-maximal effect). The following applies: CHO-K1 GR-EFC translocation, beta-gal luminescence, 2 h. Summed up:
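Translocation of GR-ED fusion to nuclear EA restores b-gal, read by luminescence after 1 h room-temperature detection. Engineered CHO-K1 biosensor cells, 1,000/well, exposed 2 h at 37 C to titrations up to 46 uM final.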

Experiment [5] concerns the target 3',5'-cyclic-AMP phosphodiesterase 4B (Homo sapiens) (UniProt Q07343). The experiment in a line: qHTS Assay for Inhibitors of PDE-IV (AID 607; active = well fitted activation curve with a large enough effect in the main read-out, with a control signal flat, not every such curve was filed as active; also: % of control where 0% means no effect). Summed up: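 Live HEK293 cells with a modified cyclic nucleotide-gated (CNG) channel report intracellular cAMP via membrane-potential dye fluorescence (ex 535/em 590 nm). Endogenous PDE-IV was targeted. Compounds were tested at up to 22.9 uM final; RO 20-1724 100 uM served as control.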
(In general: Quantitative high-throughput screening tests each substance at several concentrations.)

Experiment [6] can be described thus: qHTS Assay for Identification of Small Molecule Antagonists for NFkB Signaling Pathway (AID 895; active = well fitted inhibition curve with a large enough effect in the signal ratio, with a control signal flat, not every such curve was filed as active; the % refers to the signal ratio; also: potency is read from the fitted curve at half-maximal effect). Summed up:
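Beta-lactamase reporter read-out (460 and 530 nm emission ratio, 405 nm excitation, 2 hrs substrate loading RT) after 5 hr stimulation with 10 pM TNF alpha in compound-treated NFkB-bla ME-180 cells in low-serum medium.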

Experiment [7] is described as follows: Confirmation and Secondary Assay for Modulators of Hemoglobin Beta Chain Splicing at IVS2 654 locus (AID 910).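 Also: HeLa cells stably carrying EGFP split by mutant beta-globin IVS2-654 intron; per-well total GFP intensity by laser scanning cytometry after 2-day treatment; % of control where 0% means no effect.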 The gist of the method:
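Readout: per-well total peak green fluorescence (488 nm ex, 500–520 nm em) from objects 5–250 µm, reflecting correct splicing of an EGFP-654 reporter. Compounds were applied for 2 days at 37 °C to overnight-plated HeLa EGFP-654 cells; controls were DMSO and 500 nM IVS2-654 PNA.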

A short description of experiment [8]: Confirmation and Secondary Assay for Modulators of Hemoglobin Beta Chain Splicing at IVS2 705 locus (AID 930).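 Also: HeLa cells stably expressing the EGFP-705 splicing reporter; GFP fluorescence per well restored by corrected splicing of the IVS2-705 intron in EGFP; % of control where 0% means no effect.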 The gist of the method: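 HeLa EGFP-705 reporter; 500 cells/well, o/n 37C 5% CO2; cpd 2 d; 488 ex/500-520 em laser scan; total peak GFP intensity/well. Ref: 500 nM […] antisense PNA.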
The target of experiment [9] is Muscarinic acetylcholine receptor M1 (Rattus norvegicus) (UniProt P08482). The experiment in a line: qHTS Assay for Antagonists of Acetylcholine Muscarinic M1 Receptor: Measurement of IP-One Response (AID 944). Also: nearly all actives have a fitted effect of over 75% in size. The gist of the method:
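Read-out: HTRF competition between d2-IP1 and Eu-cryptate anti-IP1 antibody, emission 620 and 665 nm. Stimulus was carbachol, EC80 (200 nM), for 30 min in M1-CHO cells (rat receptor), after 10 min compound pre-treatment.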

The target of experiment [10] is Pyruvate kinase (Leishmania mexicana) (UniProt Q27686). Put plainly: qHTS Validation Assay for Inhibitors of Leishmania Mexicana Pyruvate Kinase (AID 945).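 Also: 0% = DMSO only neutral control wells.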 The gist of the method: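 Substrate mix (0.5 mM PEP, 0.1 mM ADP, 7 mM MgCl2, 50 mM KCl, pH 7.2 imidazole) received compound by pin tool, then 0.2 nM LmPYK E451W. After 1 h at room temperature, PKLight was added and luminescence measured.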

Experiment [11] addresses Pyruvate kinase PKM (Homo sapiens) (UniProt P14618). Put plainly: qHTS Assay for Activators of Human Muscle Pyruvate Kinase (AID 954; active = well fitted curve in the direction sought with a large enough effect, not every such curve was filed as active;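 also: 0% = uninhibited enzyme and -100% = no enzyme or full thiadiazolimine inhibition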). The gist of the method: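 Screening used highly purified human pyruvate kinase M2 under submaximal activity, with PEP at its Km and ADP below Km. After an hour at room temperature, ATP was read by luciferase luminescence.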
The target in experiment [12] is alpha-glucosidase (Oryza sativa, rice) (UniProt Q653V4). The experiment in a line: Counterscreen for Glucocerebrosidase Inhibitors: qHTS Assay for Rice alpha-Glucosidase at pH 5.0 (AID 997).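 Also: 0% = full activity with enzyme and -100% = basal without enzyme.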 Summed up: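 Endpoint fluorogenic assay at pH 5.0: compounds (0.7 nM to 77 uM) titrated against 4 nM rice enzyme and 400 uM 4-MU-alpha-glucoside for 20 min at room temperature; NaOH/glycine stop, read ex 365/em 440 nm, Hill-fitted AC50.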
Background: The purpose of a counterscreen is to sort out artefacts and off-target activity.

Experiment [13] concerns the target DNA dC->dU-editing enzyme APOBEC-3G (Homo sapiens) (UniProt Q9HC16). Put plainly: qHTS for inhibitors of Vif-A3G interactions: Validation (AID 588379). Also: 0% is about no effect. The gist of the method:
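Yellow fluorescence (Ex 488, Em 500-530) of Vif-coexpressing HeLa A3G-eYFP cells, scanned by Acumen cytometer, reports blocked A3G degradation. Cells plated at 700/well overnight at 37 deg C before compound addition, then a further overnight compound incubation at 37 deg C.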

In experiment [14] the test system is Zika virus NS2B-NS3 protease. Put plainly: Primary screen GU AMC qHTS for Zika virus inhibitors (AID 1347154).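 Also: 0% = no-inhibitor control and -100% = no-enzyme control; nearly all actives have a fitted effect of over 70% in size.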 Summed up: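 Fluorogenic AMC-substrate cleavage by noncovalent NS2B-NS3 protease complex (25 nM, pH 8.0 Tris buffer with Tween 20) followed for 15 minutes at room temperature (~20% conversion). Percent inhibition from ex340/em450 signal change, fitted by 4-parameter Hill equation.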

Experiment [15] deals with Rap guanine nucleotide exchange factor 3 (Homo sapiens) (UniProt O95398). Put plainly: Confirmatory qHTS for agonist of cAMP-regulated guanine nucleotide exchange factor 3 (EPAC1) (AID 1645881).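 Also: EPAC1 catalysed release of BODIPY-GDP from Rap1B seen as fluorescence loss; nearly all actives have a fitted effect of over 75% in size.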
In experiment [16] the target is Rap guanine nucleotide exchange factor 4 (Homo sapiens) (UniProt Q8WZA2). The experiment in a line: Confirmatory qHTS for agonist of cAMP-regulated guanine nucleotide exchange factor 4 (EPAC2) (AID 1645884).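 Also: nucleotide exchange releases bodipy-GDP from Rap1 and this lowers its fluorescence; % is scaled to controls: 0 for no effect and ±100 for the full control effect; nearly all actives have a fitted effect of over 65% in size.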

A number with no mark means an inactive call. Records with an inconclusive call do not appear. Active and inactive are the calls of the source. Unless noted, calls follow the shape of the dose curve; as a rule, active = well fitted curve in the direction sought with a large enough effect; inconclusive = small, poorly fitted or top-dose-only effect, or another doubt; inactive = no such curve, though single readings can be large; an effect the other way counts as inactive or inconclusive.

Glucocorticoid receptor (Homo sapiens), sequence (P04150 whole entry, looked up): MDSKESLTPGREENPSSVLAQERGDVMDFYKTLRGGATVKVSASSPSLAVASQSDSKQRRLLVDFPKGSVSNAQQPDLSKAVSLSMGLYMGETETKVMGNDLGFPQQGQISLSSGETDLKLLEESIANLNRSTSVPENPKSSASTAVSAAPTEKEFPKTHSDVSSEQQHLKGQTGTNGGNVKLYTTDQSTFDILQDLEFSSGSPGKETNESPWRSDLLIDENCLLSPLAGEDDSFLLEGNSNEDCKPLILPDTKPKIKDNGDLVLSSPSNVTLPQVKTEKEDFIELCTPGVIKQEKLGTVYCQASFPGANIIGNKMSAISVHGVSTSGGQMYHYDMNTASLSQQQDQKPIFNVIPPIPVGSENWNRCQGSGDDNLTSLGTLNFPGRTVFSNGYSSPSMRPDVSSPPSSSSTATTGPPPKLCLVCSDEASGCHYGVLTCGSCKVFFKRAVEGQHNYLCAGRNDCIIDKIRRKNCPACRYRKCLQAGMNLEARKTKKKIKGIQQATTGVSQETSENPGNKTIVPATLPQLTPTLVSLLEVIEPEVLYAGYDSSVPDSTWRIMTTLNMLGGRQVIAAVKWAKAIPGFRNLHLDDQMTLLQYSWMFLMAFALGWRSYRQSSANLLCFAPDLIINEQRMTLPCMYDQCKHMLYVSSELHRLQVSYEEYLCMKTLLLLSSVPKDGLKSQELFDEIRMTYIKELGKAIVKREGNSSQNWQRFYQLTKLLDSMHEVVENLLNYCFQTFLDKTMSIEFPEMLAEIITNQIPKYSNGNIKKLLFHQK
3',5'-cyclic-AMP phosphodiesterase 4B (Homo sapiens), sequence (Q07343 whole entry, looked up): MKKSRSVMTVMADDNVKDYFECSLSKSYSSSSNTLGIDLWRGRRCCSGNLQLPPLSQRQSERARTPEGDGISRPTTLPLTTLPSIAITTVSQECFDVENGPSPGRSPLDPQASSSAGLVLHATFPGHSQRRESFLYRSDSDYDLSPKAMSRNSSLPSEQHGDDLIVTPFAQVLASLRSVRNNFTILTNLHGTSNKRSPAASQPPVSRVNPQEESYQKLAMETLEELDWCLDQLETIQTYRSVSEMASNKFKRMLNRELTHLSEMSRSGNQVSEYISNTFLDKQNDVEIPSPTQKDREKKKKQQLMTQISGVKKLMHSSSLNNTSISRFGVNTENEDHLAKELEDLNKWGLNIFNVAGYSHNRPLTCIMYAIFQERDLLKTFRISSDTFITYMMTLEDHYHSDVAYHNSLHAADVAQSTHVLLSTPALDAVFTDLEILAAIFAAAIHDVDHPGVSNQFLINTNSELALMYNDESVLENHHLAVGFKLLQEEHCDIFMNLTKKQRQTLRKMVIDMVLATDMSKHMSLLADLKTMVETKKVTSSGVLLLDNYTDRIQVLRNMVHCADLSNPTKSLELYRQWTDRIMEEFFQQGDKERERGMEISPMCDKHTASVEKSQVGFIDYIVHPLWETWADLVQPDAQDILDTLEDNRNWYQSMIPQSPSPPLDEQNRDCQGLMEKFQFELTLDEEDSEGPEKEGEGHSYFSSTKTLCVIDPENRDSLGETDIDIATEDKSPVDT
Pyruvate kinase (Leishmania mexicana), sequence (Q27686 2-499 E452W): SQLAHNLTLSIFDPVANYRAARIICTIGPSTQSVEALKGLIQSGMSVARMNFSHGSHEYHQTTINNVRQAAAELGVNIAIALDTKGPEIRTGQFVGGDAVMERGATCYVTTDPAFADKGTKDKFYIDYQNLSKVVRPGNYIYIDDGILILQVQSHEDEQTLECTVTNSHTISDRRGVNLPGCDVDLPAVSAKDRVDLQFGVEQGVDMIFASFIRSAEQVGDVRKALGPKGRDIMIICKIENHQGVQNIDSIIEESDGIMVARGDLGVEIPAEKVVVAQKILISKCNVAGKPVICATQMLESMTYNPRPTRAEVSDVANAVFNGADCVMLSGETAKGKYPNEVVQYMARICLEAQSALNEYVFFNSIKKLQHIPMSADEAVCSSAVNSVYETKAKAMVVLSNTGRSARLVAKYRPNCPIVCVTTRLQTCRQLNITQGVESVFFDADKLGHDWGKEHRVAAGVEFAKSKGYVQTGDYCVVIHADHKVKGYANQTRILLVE
Rap guanine nucleotide exchange factor 3 (Homo sapiens), sequence (O95398 whole entry, looked up): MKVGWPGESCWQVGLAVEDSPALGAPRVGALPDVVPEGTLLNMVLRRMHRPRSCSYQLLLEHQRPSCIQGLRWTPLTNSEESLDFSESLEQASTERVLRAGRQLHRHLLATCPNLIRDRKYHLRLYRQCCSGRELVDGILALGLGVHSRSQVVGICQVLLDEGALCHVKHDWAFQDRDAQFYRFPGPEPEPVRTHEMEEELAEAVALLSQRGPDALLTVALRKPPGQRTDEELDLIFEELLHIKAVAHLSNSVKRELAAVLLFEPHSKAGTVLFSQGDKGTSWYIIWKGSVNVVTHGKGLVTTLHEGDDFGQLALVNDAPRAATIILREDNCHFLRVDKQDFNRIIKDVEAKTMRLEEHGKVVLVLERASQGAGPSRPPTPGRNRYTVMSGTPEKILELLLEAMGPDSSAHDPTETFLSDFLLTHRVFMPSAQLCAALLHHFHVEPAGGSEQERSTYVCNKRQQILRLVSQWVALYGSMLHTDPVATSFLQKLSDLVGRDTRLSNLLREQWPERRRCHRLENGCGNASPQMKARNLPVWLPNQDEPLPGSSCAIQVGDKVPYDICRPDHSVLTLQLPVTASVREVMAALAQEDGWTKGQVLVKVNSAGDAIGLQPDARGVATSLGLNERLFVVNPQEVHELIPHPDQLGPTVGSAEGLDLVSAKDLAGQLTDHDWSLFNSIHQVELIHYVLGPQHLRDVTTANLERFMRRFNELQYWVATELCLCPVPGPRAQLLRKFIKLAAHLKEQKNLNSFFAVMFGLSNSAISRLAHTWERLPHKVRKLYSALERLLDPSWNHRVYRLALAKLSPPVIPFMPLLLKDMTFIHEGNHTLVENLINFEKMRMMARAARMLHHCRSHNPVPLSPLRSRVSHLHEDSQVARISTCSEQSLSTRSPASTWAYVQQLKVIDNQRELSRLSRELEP
Pyruvate kinase PKM (Homo sapiens), sequence (P14618 whole entry, looked up): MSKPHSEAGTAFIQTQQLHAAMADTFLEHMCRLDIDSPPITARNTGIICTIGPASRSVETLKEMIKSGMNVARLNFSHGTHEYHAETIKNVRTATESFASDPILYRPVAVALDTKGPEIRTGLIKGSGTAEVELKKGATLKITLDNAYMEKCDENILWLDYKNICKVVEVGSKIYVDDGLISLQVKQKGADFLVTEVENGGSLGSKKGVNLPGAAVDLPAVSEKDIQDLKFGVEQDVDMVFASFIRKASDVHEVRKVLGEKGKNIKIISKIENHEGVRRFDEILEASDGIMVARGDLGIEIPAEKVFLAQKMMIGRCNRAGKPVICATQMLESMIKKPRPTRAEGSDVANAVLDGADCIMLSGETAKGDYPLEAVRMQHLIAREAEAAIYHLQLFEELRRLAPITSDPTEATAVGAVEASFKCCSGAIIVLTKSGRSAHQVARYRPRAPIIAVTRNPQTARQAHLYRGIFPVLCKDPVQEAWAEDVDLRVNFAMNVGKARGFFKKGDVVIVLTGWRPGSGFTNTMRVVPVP
Rap guanine nucleotide exchange factor 4 (Homo sapiens), sequence (Q8WZA2 whole entry, looked up): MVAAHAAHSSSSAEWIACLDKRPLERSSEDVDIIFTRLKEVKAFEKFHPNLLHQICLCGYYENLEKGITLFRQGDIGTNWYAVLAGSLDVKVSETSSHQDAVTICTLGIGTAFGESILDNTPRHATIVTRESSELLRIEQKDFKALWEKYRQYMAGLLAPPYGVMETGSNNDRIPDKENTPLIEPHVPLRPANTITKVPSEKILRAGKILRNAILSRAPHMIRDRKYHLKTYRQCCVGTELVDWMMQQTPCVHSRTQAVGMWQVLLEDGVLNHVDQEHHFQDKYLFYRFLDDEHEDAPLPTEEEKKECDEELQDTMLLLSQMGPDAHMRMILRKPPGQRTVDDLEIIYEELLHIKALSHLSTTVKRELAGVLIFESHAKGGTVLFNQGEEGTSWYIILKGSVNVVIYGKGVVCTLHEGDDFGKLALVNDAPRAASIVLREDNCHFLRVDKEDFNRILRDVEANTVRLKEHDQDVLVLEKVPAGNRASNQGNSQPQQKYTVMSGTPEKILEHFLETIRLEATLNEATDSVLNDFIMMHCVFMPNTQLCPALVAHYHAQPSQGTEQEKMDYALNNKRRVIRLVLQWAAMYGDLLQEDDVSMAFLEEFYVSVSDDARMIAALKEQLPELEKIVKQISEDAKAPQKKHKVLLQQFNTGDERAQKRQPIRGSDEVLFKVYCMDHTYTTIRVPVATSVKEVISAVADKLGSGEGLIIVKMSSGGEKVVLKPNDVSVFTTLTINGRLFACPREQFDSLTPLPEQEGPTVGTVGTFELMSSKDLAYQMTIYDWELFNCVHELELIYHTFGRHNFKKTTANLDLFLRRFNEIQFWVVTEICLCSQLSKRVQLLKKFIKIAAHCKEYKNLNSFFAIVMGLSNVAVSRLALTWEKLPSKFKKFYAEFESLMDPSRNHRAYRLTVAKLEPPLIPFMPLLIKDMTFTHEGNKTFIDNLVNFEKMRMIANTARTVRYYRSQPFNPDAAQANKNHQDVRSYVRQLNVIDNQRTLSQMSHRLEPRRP
DNA dC->dU-editing enzyme APOBEC-3G (Homo sapiens), sequence (Q9HC16 whole entry, looked up): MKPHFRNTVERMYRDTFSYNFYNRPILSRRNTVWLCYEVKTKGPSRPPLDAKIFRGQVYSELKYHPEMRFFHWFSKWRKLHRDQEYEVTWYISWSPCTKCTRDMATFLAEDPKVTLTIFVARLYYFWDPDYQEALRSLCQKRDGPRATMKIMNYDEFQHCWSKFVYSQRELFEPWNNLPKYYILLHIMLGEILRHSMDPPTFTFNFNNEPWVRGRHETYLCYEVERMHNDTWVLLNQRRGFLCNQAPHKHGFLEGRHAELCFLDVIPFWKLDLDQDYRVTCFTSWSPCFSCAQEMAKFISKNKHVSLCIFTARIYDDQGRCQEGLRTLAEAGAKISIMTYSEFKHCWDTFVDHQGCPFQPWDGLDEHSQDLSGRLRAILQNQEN

On to `COCCOC(=O)C1=C(C)NC(C)=C(C(=O)OC(C)C)[C@@H]1c1cccc([N+](=O)[O-])c1`, for which the activity change, negative = inhibition in experiment [1] was -20.1%; in experiment [2], -10.3%. Moreover, the Potency in experiment [3] was over 46 µM; in experiment [4], over 46 µM; in [6], 7.08 µM (active). Also, the Potency result in experiment [5], in experiment [9], in experiment [10], in experiment [13] and in experiment [14] was “inactive” throughout. The compound was classed as inactive in experiment [7], in experiment [8], in experiment [11], in [12], in experiment [15] and in [16].

Values taken from PubChem BioAssay (NCATS).
